The values that follow come from PubChem BioAssay.

The nature of experiment [1]: anti-His antibody binders, primary screen, artefact control for SMM control protein annotation, biochemical, small-molecule microarray, 635 nm fluorescence (AID 1128).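 Further: score merges feature fluorescence with signal-to-noise for each printed compound spot.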 The settings on record: anti-His Alexa647 antibody binding, higher = more signal.
For experiment [2], the system named is Human papillomavirus type 1a E7 protein (residues 1-88). The experiment can be described thus: HPV1a E7 small-molecule binders, primary screen, biochemical, small-molecule microarray, residues 1-88, 635 nm (AID 1129). The settings on record: small-molecule microarray binding, fluorescence 635 nm; higher = more signal.
The target of experiment [3] is Focal adhesion kinase 1 (Homo sapiens) (UniProt Q05397). The experiment can be described thus: small-molecule microarray binders of FAK, primary screen, biochemical, 635/667 nm fluorescence, BSA, DTT (AID 1130).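 Further: composite of spot emission at 667 nm and signal to noise over triplicate slides.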 The note with it: PTK2 binding, 635 nm fluorescence, higher = more signal.
Chain of Focal adhesion kinase 1 (Homo sapiens) (Q05397 whole entry, looked up): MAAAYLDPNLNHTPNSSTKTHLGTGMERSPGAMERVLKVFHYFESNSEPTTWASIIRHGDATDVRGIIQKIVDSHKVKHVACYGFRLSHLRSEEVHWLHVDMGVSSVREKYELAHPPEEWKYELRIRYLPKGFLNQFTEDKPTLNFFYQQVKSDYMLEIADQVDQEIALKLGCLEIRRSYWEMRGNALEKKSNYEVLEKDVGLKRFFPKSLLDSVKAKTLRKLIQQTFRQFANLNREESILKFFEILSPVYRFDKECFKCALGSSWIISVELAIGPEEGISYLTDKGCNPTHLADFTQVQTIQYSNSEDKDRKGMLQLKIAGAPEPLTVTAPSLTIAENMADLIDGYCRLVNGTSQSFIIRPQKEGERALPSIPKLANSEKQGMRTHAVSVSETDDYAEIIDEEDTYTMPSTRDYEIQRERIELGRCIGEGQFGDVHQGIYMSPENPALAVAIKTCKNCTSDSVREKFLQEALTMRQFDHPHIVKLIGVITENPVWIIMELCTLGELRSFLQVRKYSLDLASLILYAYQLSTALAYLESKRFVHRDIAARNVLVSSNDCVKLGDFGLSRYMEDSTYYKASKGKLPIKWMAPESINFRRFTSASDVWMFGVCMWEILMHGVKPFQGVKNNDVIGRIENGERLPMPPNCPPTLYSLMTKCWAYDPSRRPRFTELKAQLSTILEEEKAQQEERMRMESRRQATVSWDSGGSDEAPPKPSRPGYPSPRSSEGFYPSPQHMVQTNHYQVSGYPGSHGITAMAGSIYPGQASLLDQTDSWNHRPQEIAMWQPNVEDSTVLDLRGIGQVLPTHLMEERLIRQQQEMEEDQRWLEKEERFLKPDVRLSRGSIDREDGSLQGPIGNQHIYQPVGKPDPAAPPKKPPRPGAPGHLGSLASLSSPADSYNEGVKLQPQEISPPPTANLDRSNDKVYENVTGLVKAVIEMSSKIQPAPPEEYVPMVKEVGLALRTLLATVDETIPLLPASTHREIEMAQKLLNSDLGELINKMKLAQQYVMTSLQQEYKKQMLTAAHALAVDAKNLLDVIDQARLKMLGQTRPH
Experiment [4] has as its system Fibrinogen (Alexa647-labelled). The experiment can be described thus: fibrinogen binders on compound microarrays, profiling panel, artefact control for SMM control-protein annotation, biochemical, small-molecule microarray, 635/667 nm fluorescence (AID 1131).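 Further: z-score merges 667 nm fluorescence with per-spot signal-to-noise over triplicate slides.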 The settings on record: fibrinogen-A647 binding fluorescence, higher = more signal.
For experiment [5], the target named is Follistatin (Homo sapiens) (UniProt P19883). The experiment can be described thus: follistatin binders on small-molecule microarrays, primary screen, biochemical, small-molecule microarray, 635/667 nm fluorescence (AID 1132). The settings on record: FST binding, 635 nm fluorescence, higher = more signal.
Chain of Follistatin (Homo sapiens) (P19883 whole entry, looked up): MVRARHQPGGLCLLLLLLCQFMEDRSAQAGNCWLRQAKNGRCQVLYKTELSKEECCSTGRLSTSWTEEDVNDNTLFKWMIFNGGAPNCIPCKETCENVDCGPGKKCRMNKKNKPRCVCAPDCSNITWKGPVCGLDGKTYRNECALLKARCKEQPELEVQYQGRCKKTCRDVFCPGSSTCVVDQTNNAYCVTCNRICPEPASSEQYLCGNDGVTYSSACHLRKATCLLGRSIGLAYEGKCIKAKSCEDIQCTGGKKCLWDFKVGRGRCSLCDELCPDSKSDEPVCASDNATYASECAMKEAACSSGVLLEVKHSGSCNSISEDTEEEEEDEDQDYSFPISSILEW
The target in experiment [6] is Fibroblast growth factor 2 (Homo sapiens) (UniProt P09038). The experiment can be described thus: FGF2 binders on small-molecule microarrays, primary screen, biochemical, small-molecule microarray, 635/667 nm fluorescence (AID 1133). The note with it: small-molecule microarray binding, FGF2, fluorescence 635/667; higher = more signal.
Chain of Fibroblast growth factor 2 (Homo sapiens) (P09038 whole entry, looked up): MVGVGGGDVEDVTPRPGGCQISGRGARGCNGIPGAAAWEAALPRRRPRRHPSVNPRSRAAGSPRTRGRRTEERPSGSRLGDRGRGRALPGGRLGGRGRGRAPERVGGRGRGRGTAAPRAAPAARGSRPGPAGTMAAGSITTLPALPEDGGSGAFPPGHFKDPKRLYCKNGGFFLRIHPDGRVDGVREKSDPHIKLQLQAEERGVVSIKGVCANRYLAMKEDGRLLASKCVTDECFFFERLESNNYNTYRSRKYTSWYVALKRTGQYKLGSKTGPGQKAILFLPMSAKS
A short description of experiment [7]: mitochondrial membrane potential change in A549 cells, profiling panel, cell-based, JC-1 fluorescence, basal, 24 h, 100 nL (AID 1138).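 Further: A549 lung adenocarcinoma cells under basal conditions with no added stimulus; test concentration not given here.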 The settings on record: higher = more signal.
The subject of another experiment is Lefty1. The experiment can be described thus: Lefty1 binders on small-molecule microarrays, primary screen, biochemical, small-molecule microarray, 635/667 nm fluorescence (AID 1139). The settings on record: small-molecule microarray binding, fluorescence 635/667; higher = more signal.
Experiment [8] relates to wheat germ agglutinin (Triticum aestivum), Alexa647-labelled. The experiment can be described thus: wheat germ agglutinin binders on compound microarrays, profiling panel, artefact control for SMM control-protein annotation, biochemical, small-molecule microarray, 635/667 nm fluorescence (AID 1140).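 Further: score merges 667 nm feature emission with signal to noise over triplicate slides.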 The note with it: WGA-A647 binding, 635 nm fluorescence, higher = more signal.

Experiment [9] concerns the target Luciferin 4-monooxygenase (Photinus pyralis) (UniProt P08659). The experiment can be described thus: firefly luciferase enzyme inhibitors, primary screen, biochemical, luminescence, purified enzyme, 2006 set (AID 1141).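 Further: cell-free assay with purified firefly luciferase at 100 ng per well in PBS; test concentration not given here.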 The settings on record: SteadyGlo luminescence, 30 min, higher = more signal, called active from +8 up or from −8 down.

SMILES strings stand for the structures. Activity calls are given as the source filed them.

Chain of Luciferin 4-monooxygenase (Photinus pyralis) (P08659 whole entry, looked up): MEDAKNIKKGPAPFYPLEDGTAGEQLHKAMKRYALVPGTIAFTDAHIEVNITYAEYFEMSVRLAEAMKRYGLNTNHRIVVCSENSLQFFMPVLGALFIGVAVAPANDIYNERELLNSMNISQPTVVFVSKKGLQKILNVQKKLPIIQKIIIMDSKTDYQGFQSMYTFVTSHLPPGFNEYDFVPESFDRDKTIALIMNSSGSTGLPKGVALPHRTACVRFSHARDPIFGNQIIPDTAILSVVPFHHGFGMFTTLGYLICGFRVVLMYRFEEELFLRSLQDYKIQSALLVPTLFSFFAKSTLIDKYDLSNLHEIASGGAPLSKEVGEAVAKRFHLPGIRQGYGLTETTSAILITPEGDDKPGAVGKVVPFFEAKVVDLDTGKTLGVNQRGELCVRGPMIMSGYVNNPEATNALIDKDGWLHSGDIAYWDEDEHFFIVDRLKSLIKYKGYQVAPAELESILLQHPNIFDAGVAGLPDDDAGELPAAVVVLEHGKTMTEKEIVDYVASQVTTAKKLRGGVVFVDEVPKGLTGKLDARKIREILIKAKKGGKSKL

As for `CCOC(=O)C[C@H]1[C@H](OC(=O)c2cc3ccccc3oc2=O)[C@@H](NC(=O)CC(C)C)c2cc(OCCCO)ccc2N1C(=O)Cc1ccc(OC)cc1`, the composite z-score is 0.0111 in experiment [1]; 0.43 in [2]; -0.0515 in experiment [3]; 0.942 in experiment [4]; 0.642 in experiment [5]; 0.443 in experiment [6]. Besides, the composite z-score is 0.849 with Lefty1 and 0.158 in experiment [8]. Moreover, the z-score in experiment [7] is 0.613; in [9], 0.411 (inactive).
In the case of `COC(=O)C(CC#Cc1ccc2c(c1)[C@]1(C(=O)N2)[C@H](C(=O)NC[C@H](O)c2ccccc2)[C@H]2C(=O)O[C@H](c3ccccc3)[C@H](c3ccccc3)N2[C@@H]1c1ccccc1OCCO)C(=O)OC`, the composite z-score in experiment [1] worked out at 2.68; in [2], 1.23; in experiment [3], 0.289; in experiment [4], 0.478; in [5], 1.25; in experiment [6], 1.56. Further, the results for the composite z-score (with Lefty1; in [8]) were 0.221 and 1.09, respectively. For the same compound, the z-score in experiment [7] is -0.693; in experiment [9], 0.742 (inactive).
On to `CC(C)(C)N1CC=CC23O[C@@H]4/C=C\CCCOC(=O)C4[C@H]2C(=O)N(CCCO)[C@@H]3C1=O` (stereo not given in full), for which the composite z-score was 0.343 in experiment [1]; -0.849 in [2]; -0.572 in experiment [3]; -2.06 in experiment [4]; -0.768 in [5]; -0.811 in [6]. In addition, the composite z-score with Lefty1 was -0.538; in experiment [8], -1.38. Also, the z-score in experiment [7] is -0.534; in experiment [9], 0.552 (inactive).
Consider `CC1=C([C@H](O)CCc2ccccc2)[C@H](CO)n2c(=O)n(-c3ccccc3)c(=O)n2C1`, for which the composite z-score is -0.56 in [1]; -0.37 in experiment [2]; -0.168 in [3]; -0.178 in experiment [4]; 0.155 in experiment [5]; 0.302 in experiment [6]. Besides, the figures for the composite z-score (with Lefty1; in experiment [8]) were 0.27 and -0.137, respectively. For the same compound, the z-score in experiment [7] was 1.18; in [9], -0.728 (inactive).
As to `O=C1C2C=CC(C(O)c3cccs3)N(Nc3ccc([N+](=O)[O-])cc3)C2C(=O)N1c1ccccc1` (stereo not given), the composite z-score is 0.482 in experiment [1]; 1.11 in [2]; 0.894 in experiment [3]; 0.697 in experiment [4]; 0.337 in [5]; -0.105 in [6]. Besides, the composite z-score in the experiment on Lefty1 is -0.457; in experiment [8], 0.844. Besides, the z-score in experiment [7] was -0.908; in experiment [9], 1.1 (inactive).
Regarding `CCOC(=O)C1=CCC(c2cc3ccccc3[nH]2)N(CCN2CC(C(=O)OCC)=CCC2c2cc3ccccc3[nH]2)C1` (stereo not given), the composite z-score is 1.65 in [1]; 1.22 in experiment [2]; 0.142 in experiment [3]; 0.974 in experiment [4]; 0.748 in experiment [5]; 0.0905 in experiment [6]. Also, the composite z-score in the experiment on Lefty1 was 0.24; in [8], 1. Moreover, the z-score in experiment [7] was -1.43; in experiment [9], 1.77 (inactive).
On to `COc1ccc([Si](C)(C)[C@H]2[C@H](CC(=O)N3Cc4ccccc4C[C@H]3CO)O[C@@]3(C(=O)N(C)c4c(Br)cc(C)cc43)[C@@H]2C)cc1`, for which the composite z-score in experiment [1] came out at 0.533; in experiment [2], 0.777; in experiment [3], 0.172; in experiment [4], 0.636; in experiment [5], 1.34; in [6], 1.24. Besides, the composite z-score with Lefty1 was found to be 1.58; in experiment [8], 0.655. The results for the z-score in experiment [7] and in experiment [9] were -0.224 and -0.0165 (inactive), respectively.
With `C=C(CCCC)/C(=C/C[C@H](OC(=O)c1ccncc1)c1cccc(OCCO)c1)c1cnc2ccccc2c1`, the composite z-score in experiment [1] amounted to 0.13; in experiment [2], 1.1; in experiment [3], 0.469; in experiment [4], 0.957; in experiment [5], 1.11; in experiment [6] it was 0.688. The composite z-score in the experiment with Lefty1 turned out to be 1.07; in experiment [8], 0.851. In addition, the figures for the z-score in experiment [7] and in experiment [9] were 2.01 and -0.78 (inactive), respectively.
